The values below come from PubChem BioAssay (NCATS).

Holding throughout (assay): qHTS profiling for inhibitors of Plasmodium falciparum proliferation (AID 504749); note: nearly all actives have a fitted effect of over 60% in size
What all share (settings): P. falciparum in erythrocytes, SYBR Green DNA, 72 h; series mostly up to 28.7 µM
For orientation: qHTS replaces the single test concentration by a dilution series.

The subject of assay [1] is CP329. The method, boiled down: (§1)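 SYBR Green fluorescence of parasite DNA, read after lysis and overnight dark incubation, measured growth over 72 h in erythrocyte culture at 0.3% parasitemia and 2.5% hematocrit. Data normalised to DMSO and 0.29 uM artemisinin, with plate-drift correction.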
Assay [2] relates to CP335. The gist of the method: as §1
The test system of assay [3] is DFO2036. The method, boiled down: as §1
Assay [4] concerns DIV14. The method, boiled down:
as §1

In assay [5] the test system is DIV17. The method, boiled down:
as §1

Assay [6] deals with DIV30. The method, boiled down:
as §1

Assay [7] deals with Dd2. The gist of the method: as §1
For assay [8], the system named is ECU. The gist of the method: as §1
Assay [9] deals with FAB9. The method, boiled down:
as §1

The test system of assay [10] is GB4. The method, boiled down: as §1
The test system of assay [11] is HB3. The method, boiled down:
as §1

The test system of assay [12] is ICS. The method, boiled down: as §1
Assay [13] has as its system JCK. The gist of the method: as §1
In assay [14] the test system is N140. The method, boiled down: as §1
Assay [15] deals with P93_24. The gist of the method:
as §1

The subject of assay [16] is P94_40. The gist of the method: as §1
Assay [17] deals with PAD. The gist of the method:
as §1

For assay [18], the system named is PC15. The gist of the method: as §1
Assay [19] relates to PC26. The method, boiled down:
as §1

For assay [20], the system named is PC49. The gist of the method: as §1

Results filed as inconclusive are left out. Active and inactive are the calls of the source. Calls come from the whole dose curve; as a rule, active = well fitted inhibition curve with a large enough effect; inconclusive = small, poorly fitted or top-dose-only effect; inactive = flat fitted curve, though single readings scatter.
Potency is the fitted concentration of half-maximal effect.

Consider `O=S(=O)(O)c1ccc2c(N=Nc3ccc(S(=O)(=O)O)c4ccccc34)c(O)c(S(=O)(=O)O)cc2c1`, for which the Potency entry in assay [1], in assay [2], in assay [3], in assay [4], in [5] and in [6] was “inactive” in each case. Further, the Potency entry in assay [7], in [8], in assay [9], in assay [10], in [11] and in [12] was “inactive” in each case. Also, the Potency entry in [13], in [14], in assay [15], in [16], in assay [17] and in [18] was “inactive” each time. The Potency result in assay [19] and in assay [20] was “inactive” in each case.
Turning to `CCCCCCC(O)C/C=C/CCCCCCCC(=O)O` (stereo not given), the Potency entry in assay [1], in assay [2], in [3], in [4], in assay [5] and in assay [6] was “inactive” in each case. The Potency result in assay [7], in assay [8], in assay [9], in assay [10], in assay [11] and in assay [12] was “inactive” in each case. Besides, the Potency result in assay [13], in assay [14], in [15], in assay [16], in assay [17] and in [18] was “inactive” throughout. For the same compound, the Potency entry in assay [19] and in assay [20] was “inactive” throughout.
As for `O=C(O)CCC(=O)C(=O)O`, the Potency entry in assay [1], in assay [2], in assay [3], in [4], in assay [5] and in [6] was “inactive” in each case. For the same compound, the Potency entry in assay [7], in assay [8], in [9], in assay [10], in assay [11] and in assay [12] was “inactive” in each case. Further, the Potency entry in [13], in assay [14], in assay [15], in assay [16], in [17] and in [18] was “inactive” each time. Also, the Potency entry in [19] and in assay [20] was “inactive” in each case.
On to `CC1=CCC(C(C)(C)O)CC1` (stereo not given), for which the Potency result in [1], in assay [2], in assay [3], in assay [4], in assay [5] and in assay [6] was “inactive” in each case. Moreover, the Potency result in [7], in assay [8], in assay [9], in assay [10], in [11] and in [12] was “inactive” in each case. Further, the Potency entry in assay [13], in [14], in [15], in assay [16], in assay [17] and in assay [18] was “inactive” throughout. In addition, the Potency result in assay [19] and in assay [20] was “inactive” in each case.
Turning to `CCCC(=O)Nc1ncnc2c1ncn2C1OC2COP(=O)(O)OC2C1OC(=O)CCC` (stereo not given), the Potency entry in assay [1], in assay [2], in [3], in assay [4], in assay [5] and in assay [6] was “inactive” each time. Further, the Potency entry in [7], in assay [8], in [9], in assay [10], in assay [11] and in [12] was “inactive” each time. Besides, the Potency result in assay [13], in assay [14], in assay [15], in [16], in [17] and in assay [18] was “inactive” throughout. The Potency entry in [19] and in assay [20] was “inactive” in each case.
Regarding `CCCCC/C=C\C/C=C\CCCCCCCC(=O)O`, the Potency result in [1], in [2], in [3], in assay [4], in [5] and in assay [6] was “inactive” each time. For the same compound, the Potency entry in assay [7], in assay [8], in assay [9], in assay [10], in [11] and in assay [12] was “inactive” each time. In addition, the Potency result in assay [13], in [14], in assay [15], in [16], in assay [17] and in [18] was “inactive” each time. Further, the Potency result in assay [19] and in assay [20] was “inactive” each time.
In the case of `Cc1c(C)c2c(c(C)c1O)CC[C@@](C)(CCC[C@H](C)CCC[C@H](C)CCCC(C)C)O2`, the Potency entry in assay [1], in assay [2], in [3], in assay [4], in assay [5] and in assay [6] was “inactive” in each case. Besides, the Potency result in assay [7], in [8], in assay [9], in [10], in assay [11] and in assay [12] was “inactive” in each case. In addition, the Potency entry in [13], in [14], in [15], in [16], in [17] and in [18] was “inactive” in each case. Further, the Potency entry in assay [19] and in assay [20] was “inactive” in each case.
Regarding `CCCC(=O)O[C@]1(C(=O)CCl)[C@H](C)C[C@@H]2[C@H]3CCC4=CC(=O)C=C[C@]4(C)[C@@]3(F)C(=O)C[C@@]21C`, the Potency in assay [1] was 1900 nM (active); in [2], 1510 nM (active); in assay [3], 891 nM (active); in assay [4] it was 6010 nM (active); in assay [5], 6750 nM (active); in [6], 4260 nM (active). Moreover, the Potency in [7] is 3160 nM (active); in assay [8], 2510 nM (active); in assay [9] it was 7940 nM (active); in assay [10], 2390 nM (active); in [11] it was 2820 nM (active); in assay [12] it was 3550 nM (active). Besides, the Potency was 10000 nM (active) in [13]; 3160 nM (active) in assay [14]; 3980 nM (active) in assay [15]; 4470 nM (active) in [16]; 4470 nM (active) in assay [17]; 3550 nM (active) in assay [18]. Besides, the Potency in assay [19] is 3010 nM (active); in assay [20], 10000 nM (active).
Consider `C[C@@H]1CCC2[C@@H](C)[C@@H](O)O[C@@H]3O[C@@]4(C)CC[C@@H]1[C@@]23OO4` (stereo not given in full), for which the Potency in assay [1] is 6 nM (active); in [2], 2.7 nM (active); in assay [3], 1.6 nM (active); in [4], 3 nM (active); in assay [5], 2.7 nM (active); in [6], 2.4 nM (active). Besides, the Potency in assay [7] was 1 nM (active); in [8], 0.9 nM (active); in [9], 0.9 nM (active); in assay [10], 1.9 nM (active); in [11], 2.8 nM (active); in [12], 1 nM (active). Besides, the Potency was 10000 nM (active) in assay [13]; 1.6 nM (active) in [14]; 1 nM (active) in assay [15]; 1 nM (active) in assay [16]; 1.4 nM (active) in assay [17]; 0.9 nM (active) in assay [18]. Besides, the Potency is 2.7 nM (active) in assay [19] and 0.3 nM (active) in [20].
`CC[N+](C)(C)Cc1ccccc1Br`: the Potency result in assay [1], in assay [2], in assay [3], in assay [4], in [5] and in [6] was “inactive” each time. The Potency result in [7], in [8], in [9], in assay [10], in assay [11] and in assay [12] was “inactive” in each case. The Potency entry in assay [13], in assay [14], in [15], in [16], in assay [17] and in [18] was “inactive” each time. The Potency result in assay [19] and in assay [20] was “inactive” in each case.
Take `CCCCC(C)(O)C/C=C/[C@H]1[C@H](O)CC(=O)[C@@H]1CCCCCCC(=O)OC` (stereo not given in full): the Potency entry in assay [1], in assay [2], in [3], in assay [4], in [5] and in assay [6] was “inactive” throughout. Besides, the Potency result in assay [7], in assay [8], in assay [9], in assay [10], in assay [11] and in assay [12] was “inactive” throughout. The Potency entry in assay [13], in assay [14], in assay [15], in assay [16], in assay [17] and in [18] was “inactive” each time. The Potency result in assay [19] and in assay [20] was “inactive” each time.
